Values joined by “and” are separate entries in the source; they are usually repeats but may differ in a detail not shown here. Equal entries are not always repeated. The campaign covered roughly 410,000 compounds. About 18,000 (4.4%) were called active. Not shown: some 7% with an inconclusive outcome. No stated cut-off is given here; in the data, active means activity change below about -60%; inconclusive means no clear call, values can overlap the other calls; inactive means above about -39%. The full list was thinned out, with actives kept by preference. The source holds several records for some structures; these can differ, active in one and inactive in another.

Consider 92 compounds from PubChem BioAssay AID1259415 (National Center for Advancing Translational Sciences (NCATS), 2018).
On the % scale 0 is the no-effect control and ±100 the full control effect.

This experiment in a line: qHTS Assay for inhibitors of the human cytomegalovirus (HCMV). Particulars: HFF cells, HCMV-luciferase reporter, 72 h; at 57.5 µM; stronger effect = lower value. The method in brief: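 HFF cells seeded 16 h at 37C, treated with compounds, infected with luciferase-reporter HCMV at MOI 1 PFU/cell; luciferase read at 72 h post infection, normalized to buffer-only and Salinomycin controls.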
In general terms: Quantitative high-throughput screening tests each substance at several concentrations.
Take `Cc1nc(Nc2ccccc2F)c2nnn(Cc3ccccc3Cl)c2n1`: the activity change, negative = inhibition was 33.3% (inactive). With `COc1ccc(CCNc2ncnc3onc(-c4ccc(Cl)cc4)c23)c(OC)c1` the figure was 0.256% (inactive); with `CCN(C(=O)COC(=O)c1c(C)nn(-c2ccccc2)c1Cl)c1c(N)n(Cc2ccccc2)c(=O)[nH]c1=O`, -3.2% (inactive). With `CC(C)CCN(C(=O)Nc1ccc(Cl)c(Cl)c1)C(C)c1cccs1` (configuration not stated) the figure was 15.6% (inactive); with `Cc1cccc(N=C2SC(C)CN2C(=O)CN2C(=O)NC3(CCCC3)C2=O)c1` (configuration not stated), 0.641% (inactive); with `N#Cc1cccc(NC(=O)C2CCCN(C(=O)c3ccc(Cl)cc3)C2)c1` (configuration not stated), -66% (active). The figure for `CCOc1ccccc1OCCCNCc1ccccc1` is -10.8% (inactive); for `Cc1ccc(C(=O)NC2CCCC(C)C2C)cc1S(=O)(=O)N1CCCCC1` (configuration not stated) it is -22.8% (inactive).

In the case of `Fc1ccc(CN2CCc3nc(Nc4ccccc4)ncc3C2)cc1F`, the activity change, negative = inhibition was -18.4% (inactive).

For the compound `O=c1oc2ccccc2cc1-c1csc(Nc2ccc(O)cc2)n1`, the activity change, negative = inhibition is -87.2% (active). With `Cc1ccc(NC(=O)Cn2nnc3sc4c(c3c2=O)CCC(C)C4)cc1` (configuration not stated) the figure was -19.7% (inactive). With `Cc1ccc(N(CC(=O)NC2CCCCC2)C(=O)CCCC(=O)Nc2ccccn2)c(C)c1` the figure was 0.377% (inactive).

Consider `COC(=O)c1cc(NC(=O)c2sc3ccccc3c2Cl)cc(C(=O)OC)c1`, for which the activity change, negative = inhibition is 5.87% (inactive). With `COc1cc(Cl)c(C)cc1Nc1nnc(-n2nc(C)cc2C)c2ccccc12` the figure was 16.8% (inactive); with `COc1cc2nc(SCc3ccc(F)cc3)n3nc(CCn4c(C)nc5ccccc54)nc3c2cc1OC`, -1.21% (inactive).

`COc1ccc(-c2c(C)c3ccc(O)c(CN4CCCC4)c3oc2=O)cc1OC`: the activity change, negative = inhibition is 8.47% (inactive). With `COc1ccc(S(=O)(=O)N2CC3ON=C(c4c(F)cccc4Cl)C3C2)cc1OC` (configuration not stated) the figure was -7.48% (inactive). In the case of `COc1cc(NC(=O)COC(=O)c2cc(S(=O)(=O)N3CCOCC3)ccc2F)cc(OC)c1`, the activity change, negative = inhibition is -68.7% (active).

As to `c1c2c(cc3sc(N4CCCCC4)nc13)OCCO2`, the activity change, negative = inhibition was -64.2% (active). On to `Cn1c(C(=O)Nc2cccc(C(F)(F)F)c2)cc2c(=O)n3ccccc3nc21`, for which the activity change, negative = inhibition is 63.8% (inactive). `O=C(Nc1cc(Cl)ccc1N1CCOCC1)c1ccc(N2CCCC2=O)cc1`: the activity change, negative = inhibition is -3.06% (inactive). Regarding `COc1cccc(CNc2nccn(-c3ccc(OC)c(OC)c3)c2=O)c1`, the activity change, negative = inhibition was 13.5% (inactive). With `COc1ccccc1N1CCC(N2CCN(CC(C)(C)C)C(CCO)C2)CC1` (configuration not stated) the figure was 33.4% (inactive); with `CCCCCOc1ccc(CSC2=NCCN2)cc1[N+](=O)[O-]`, 9.19% (inactive).

Consider `O=C(/C=C/c1ccccc1)Oc1coc(CSc2ncccn2)cc1=O`, for which the activity change, negative = inhibition is 9.32% (inactive). With `COc1ccc(C(=O)CSc2c(C(C)C)cnc3c2c(=O)n(C)c(=O)n3C)cc1` the figure was 8.98% (inactive). The figure for `C/C(=N\NC(=O)c1cc2c(s1)CCC(C)C2)c1cccnc1` (configuration not stated) is -78.9% (active). For the compound `Cc1ccc(C(=O)N/C(=C/c2cccs2)C(=O)N2CCCCC2)cc1`, the activity change, negative = inhibition is -25.9% (inactive). With `CCOc1ccc(S(=O)(=O)NCCSc2ccccc2)cc1` the figure was 43.7% (inactive). The figure for `CC(NC(=O)Nc1cccc([N+](=O)[O-])c1)c1ccc2c(c1)OCO2` (configuration not stated) is -64.3% (active); for `Cc1ccc(NC(=O)NNC(=O)c2sccc2-n2cccc2)cc1` it is -19% (inactive); for `COc1ccc(C)cc1NC(=O)CCc1c(C)nn(-c2ccc(N3CCOCC3)nn2)c1C` it is 39.1% (inactive). The figure for `Cc1cc([N+](=O)[O-])c(NC2CCCCC2)c([N+](=O)[O-])c1` is -18.1% (inactive); for `COc1ccc(C(=O)NN2C(=O)C3C(c4ccccc4)C=CC(c4ccccc4)C3C2=O)cc1` (configuration not stated) it is -63% (active).

For `CCCCOC(=O)/C(C#N)=C/c1ccc(-c2cccc(C(F)(F)F)c2)o1`, the activity change, negative = inhibition was -3.64% (inactive). The figure for `CCOC(=O)c1ccc(NC(=O)Cn2c(=O)n(-c3ccc(C)cc3)c(=O)c3c2cnn3C)cc1` is 2.83% (inactive); for `O=C(NNC(=O)c1ccccc1O)c1ccccc1O` it is -97% (active); for `COc1ccccc1CNc1nccn(-c2ccc(F)cc2)c1=O` it is 18.6% (inactive). With `O=C(N/N=C/c1ccc(Cl)c(Cl)c1)c1ccc2nc[nH]c2c1` the figure was -65.6% (active). With `CCOc1cc2[nH]c(=S)n(CCCN3CCCC3=O)c(=O)c2cc1OCC` the figure was -13% (inactive); with `COc1cc([C@H](Cc2ccccc2)NC(C)=O)oc(=O)c1`, -10.1% (inactive). Consider `N#C/C(=C\c1ccccc1F)c1nc2ccccc2c(=O)[nH]1`, for which the activity change, negative = inhibition is -22.3% (inactive). The figure for `CN(Cc1ccccc1)C(=O)CCS(=O)(=O)c1cc(Br)cc2c1N(C(=O)C1CC1)CC2` is -14.4% (inactive); for `CC(=O)N1CCCc2cc(S(=O)(=O)Nc3ccc(Cl)cc3F)ccc21` it is -24.4% (inactive). With `CC[C@]1(O)CC2CN(CCc3c([nH]c4ccccc34)[C@@](C(=O)OC)(c3cc4c(cc3OC)N(C=O)[C@H]3[C@@](O)(C(=O)OC)[C@H](OC(C)=O)[C@]5(CC)C=CCN6CC[C@]43[C@@H]65)C2)C1` (some centres not stated) the figure was -100% (active). With `CCOc1ccc2ccccc2c1/C=N/NC(=O)c1c(C)cc(C)[nH]c1=O` the figure was -32.4% (inactive); with `COc1ccc(CCNC(=O)c2ccc3c(c2)nc(C)n3-c2ccc(Br)cc2)cc1OC`, -16.1% (inactive); with `Cc1ccc(S(=O)(=O)N(CC(=O)Nc2ccc(Cl)cc2Cl)c2ccccc2C)cc1`, -21.6% (inactive). For the compound `COc1ccc(NC(=O)C2(C)Cc3c(-c4cccc(NC(C)=O)c4)ccnc3O2)cc1OC` (configuration not stated), the activity change, negative = inhibition is 16% (inactive). For `COc1ccccc1NC(=O)c1sc2nc(C)c(C(=O)Nc3ccc(Cl)cc3)c(-c3ccc(Br)cc3)c2c1N`, the activity change, negative = inhibition is -104% (active). The figure for `COc1ccc(CCNC(=O)CCCn2c(=O)c3ccccc3n(Cc3ccc(F)cc3Cl)c2=O)cc1OC` is 12.1% (inactive); for `Cc1ccccc1NC(=O)COC(=O)c1cc(C)n(C2CC2)c1C` it is -2.16% (inactive). With `CCOC(=O)c1cnc2c(C)cc(Cl)cc2c1NCCc1ccc(OC)c(OC)c1` the figure was -5.49% (inactive); with `CCOC(=O)c1c(NC(=O)c2ccc(S(=O)(=O)N3CCCC(C)C3)cc2)sc2c1CCN(C(C)C)C2` (configuration not stated), -62.5% (active); with `CCN1C(=O)N[C@@H](CCc2ccccc2)C(C(=O)OC)=C1C`, -1.16% (inactive).

Take `CCOc1ccc(NC(=O)C(CC(C)C)N2Cc3ccccc3C2=O)cc1` (configuration not stated): the activity change, negative = inhibition was 9.79% (inactive).

In the case of `c1ccc(Cn2nnc3c(NCC4CC4)ncnc32)cc1`, the activity change, negative = inhibition is 30.2% (inactive). With `CCc1ccc(NC(=O)c2cnc3c(-c4ccccc4)c(C)nn3c2C)cc1` the figure was -0.863% (inactive). With `O=C(NC1CCCC1)C(c1ccco1)N(C(=O)c1csnn1)c1ccccc1` (configuration not stated) the figure was 13.9% (inactive); with `Cc1ccc(CNS(=O)(=O)c2ccc(C(=O)N(C)C)s2)cc1`, 1.6% (inactive). As to `Cc1nc(/N=C(\N)NC(=O)NC2CCCCC2)nc2ccccc12`, the activity change, negative = inhibition is -84.3% (active). For the compound `CCOC(=O)c1cc2c(=O)n3ccccc3nc2n(CC(C)C)c1=NC(=O)c1c(-c2c(F)cccc2Cl)noc1C`, the activity change, negative = inhibition is -12.3% (inactive) and -65.2% (active). The figure for `COC1=CCC2([N+](=O)[O-])CN(CC(=O)O)CC1([N+](=O)[O-])C2` (configuration not stated) is -16.1% (inactive); for `CCN(CC)C(=O)CSc1nc2cc3c(cc2c(=O)n1CCCC(=O)NCc1ccc2c(c1)OCO2)OCO3` it is -89.8% (active).

For `COc1ccccc1-c1noc(CSc2nnc(-c3ccccc3)n2-c2ccc(C)c(C)c2)n1`, the activity change, negative = inhibition was 4.88% (inactive). With `CCOc1cc(N2CCOCC2)c(OCC)cc1NC(=O)C1=NN(c2cccc(C)c2)C(=O)CC1` the figure was -25.4% (inactive); with `O=C(CCCN1C(=O)/C(=C/c2ccccc2)SC1=S)Nc1ccc(O)cc1`, -85.4% (active). The figure for `Cc1cccc(-c2nc(SCc3ccc(Br)cc3)n3[nH]c(=O)cc3n2)c1` is -0.292% (inactive). The figure for `COc1cc(NC(=O)Cn2nc(-c3ccc(C)c(C)c3)ccc2=O)cc(OC)c1` is 10.3% (inactive). For the compound `Cc1ccc(S(=O)(=O)CC(=O)Nc2c(C)n(C)n(-c3ccccc3)c2=O)cc1`, the activity change, negative = inhibition was 10.8% (inactive). Take `CCOc1ccc(C2CC(=O)c3c([nH]c(C(=O)OCc4ccccc4)c3C)C2)cc1` (configuration not stated): the activity change, negative = inhibition was -87.7% (active).

For the compound `O=C(CSc1nc(=O)n2ccccc2n1)Nc1ccc2c(c1)OCCO2`, the activity change, negative = inhibition is -0.0406% (inactive).

Regarding `O=C1CC(c2ccc(F)cc2F)c2cc3c(cc2N1)OCO3` (configuration not stated), the activity change, negative = inhibition was -1.6% (inactive). The figure for `Cc1ccc(O)c(-c2cc(C(=O)NCc3ccccc3)[nH]n2)c1` is 1.75% (inactive); for `CCN(c1ccc(Cl)cc1)S(=O)(=O)c1nnc(NC(=O)c2ccco2)s1` it is 39.9% (inactive); for `CCCc1nc(SCC(=O)N2CCCC2)c2c(=O)n(C)c(=O)n(C)c2n1` it is -70.5% (active). As to `COc1c(Cl)cc(C(=O)N(Cc2ccccc2F)C2CCS(=O)(=O)C2)cc1Cl` (configuration not stated), the activity change, negative = inhibition was -5.18% (inactive).

Regarding `Cn1cccc1Cc1nnc(SCC(=O)NCc2ccc3c(c2)OCO3)n1CCc1ccccc1`, the activity change, negative = inhibition is -7.07% (inactive). With `Cc1ccc(-c2nnc(SCC(=O)NCc3ccccc3)nc2-c2ccc(C)cc2)cc1` the figure was -16.5% (inactive); with `O=C(O)c1ccc(Cn2c(SCc3ccc(F)cc3)nc3ccncc32)cc1`, 0.974% (inactive). With `Cc1ccc(S(=O)(=O)N2C[C@@H]3CCCC[C@@H]3[C@@H](C)[C@H]2c2cn(Cc3ccccc3)c3ccc(F)cc23)cc1`, the activity change, negative = inhibition is -65.2% (active). The figure for `CCc1nccn1S(=O)(=O)c1cc(Br)ccc1Br` is 3.85% (inactive); for `Cc1ccc(Nc2c(-c3ccc(C)cc3)nc3cnccn23)cc1` it is 31.2% (inactive). With `CCOc1ccc(NC(=O)c2c(NC(=O)Cc3ccccc3)sc3c2CCC(C)C3)cc1` (configuration not stated) the figure was -34.6% (inactive); with `COCCn1c(=S)[nH]c2cc(C(=O)NCCc3ccc(OC)c(OC)c3)ccc2c1=O`, 29.3% (inactive); with `Cn1c(COc2ccccc2C(C)(C)C)nc2ccccc21`, -14.6% (inactive).

In the case of `CCOc1ccc(N2CC(C)Cn3c2nc2c3c(=O)n(Cc3c(F)cccc3Cl)c(=O)n2C)cc1` (configuration not stated), the activity change, negative = inhibition was -9.51% (inactive). Consider `CCC(=O)N1CCc2cc(CNS(=O)(=O)c3ccc(Br)s3)ccc21`, for which the activity change, negative = inhibition is -28.1% (inactive). `CCCN1CN=C(NS(=O)(=O)c2ccc(NC(C)=O)cc2)NC1`: the activity change, negative = inhibition was -18.1% (inactive).

Consider `COC(=O)c1ccc(NC(=O)c2cc(S(=O)(=O)N3CCC(C)CC3)cn2C)cc1`, for which the activity change, negative = inhibition was -7.89% (inactive).

As for `O=C(CCS(=O)(=O)c1cc(Br)cc2c1N(C(=O)C1CC1)CC2)Nc1ccc(Br)cc1F`, the activity change, negative = inhibition was -5.42% (inactive). With `O=C(Nc1cccc(-c2nc3ccccc3o2)c1)c1cccc(Br)c1` the figure was -11.9% (inactive).
